Results filed as inconclusive are left out. The source made the active and inactive calls. Unless noted, calls follow the shape of the dose curve; as a rule, active = well fitted curve in the direction sought with a large enough effect; inconclusive = small, poorly fitted or top-dose-only effect, or another doubt; inactive = no such curve, though single readings can be large; an effect the other way counts as inactive or inconclusive.
Assays:
[1] = target: Lysosomal acid glucosylceramidase (Homo sapiens) (UniProt P04062); assay: Glucocerebrosidase-p2 (AID 348; in the data active = potency below about 10 µM; also: potency is read from the fitted curve at half-maximal effect); settings: purified GBA, blue fluorogenic substrate, 40 min
Summary of the method: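 Normal human glucocerebrosidase (0.2 nM) with blue fluorogenic substrate (80 uM final) in citrate/phosphate pH 5.9 with 10mM sodium taurocholate, 0.01% tween-20; 40 min RT, NaOH/glycine stop; fluorescence Ex 365/Em 440; AC50 from a titration from 0.6 nM upwards.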

[2] = AP1 Signaling Pathway (AID 357; active = well fitted curve in either direction with a large enough effect, not every such curve was filed as active;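 also: ME-180 reporter cells stimulated with EGF at its EC50 level; % is scaled to controls: 0 for no effect and ±100 for the full control effect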); settings: ME-180 AP-1-bla reporter, EGF-induced, beta-lactamase ratio, 5 h; at 7.69 µM (top of the series) unless noted
Summary of the method: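 Modulation of EGF-driven AP-1 transcription was assessed with a beta-lactamase reporter in ME-180 cells. Compound and EC50 EGF were co-incubated 5 hours at 37 °C before 2.5-hour CCF4 loading at room temperature and dual-emission reading.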

[3] = NFAT Signaling Pathway (AID 444; active = well fitted curve in either direction with a large enough effect, not every such curve was filed as active;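 also: carbachol stimulus at about its EC50 of 1 µM final; % is scaled to controls: 0 for no effect and ±100 for the full control effect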); settings: Jurkat NFAT-bla M1, carbachol, beta-lactamase ratio, 5 h; at 7.69 µM (top of the series) unless noted
Summary of the method: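 Read-out: CCF4 FRET ratio (460 nm/530 nm) after 1 h RT dye loading, used for %activity and AC50 from titration series. Cells: Jurkat NFAT-β-lactamase/M1 line, treated with compound plus 1 uM carbachol for 5 h, 37 °C.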

[4] = Stat Signaling Pathway (AID 446; active = well fitted curve in either direction with a large enough effect, not every such curve was filed as active;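 also: ME-180 cervical cancer cells given 40 pM IL-6 alongside compound; SIE-controlled beta-lactamase reporter measured as 460/530 nm FRET emission ratio; % is scaled to controls: 0 for no effect and ±100 for the full control effect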); settings: ME-180 (cervical carcinoma) SIE beta-lactamase reporter, IL-6 stimulated, 5 h; at 7.69 µM (top of the series) unless noted
Summary of the method: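 Normalization used AC90 stimulation (300 pM IL-6) and AC90 inhibition (125 nM pan-JAK inhibitor at 40 pM IL-6). The underlying signal is SIE-driven beta-lactamase in ME-180 cells after 5 h IL-6 exposure with compound.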

[5] = target: Glucocorticoid receptor (Homo sapiens) (UniProt P04150); assay: GR-GFP Redistribution (AID 450;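 active = compounds whose dose series gives a full or clear partial fitted curve of increased nuclear translocation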; also: potency is read from the fitted curve at half-maximal effect); settings: U2OS GR-GFP nuclear translocation, laser cytometry, 2 h
[6] = target: Glucocorticoid receptor (Homo sapiens) (UniProt P04150); assay: GR-EFC Redistribution (AID 451; calls by dose curve; also: potency is read from the fitted curve at half-maximal effect); settings: CHO-K1 GR-EFC translocation, beta-gal luminescence, 2 h
Summary of the method: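 Translocation of GR-ED fusion to nuclear EA restores b-gal, read by luminescence after 1 h room-temperature detection. Engineered CHO-K1 biosensor cells, 1,000/well, exposed 2 h at 37 C to titrations up to 46 uM final.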

[7] = target: Mitogen-activated protein kinase 10 (Mus musculus) (UniProt Q61831); assay: JNK3 AlphaScreen Assay (AID 530; active = well fitted curve in either direction with a large enough effect, not every such curve was filed as active;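 also: kinase came from lysate of stimulated human HepG2 cells; signal reports phosphorylation of biotinylated GST-cJun 1-79 at Ser73 with 10 µM ATP; % is scaled to controls: 0 for no effect and ±100 for the full control effect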); settings: JNK3 lysate, c-Jun phosphorylation; series mostly up to 57.1 µM
Summary of the method: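 Kinase buffer: 20 mM Tris-HCl pH 7.6, 10 mM MgCl2, 1 mM DTT, 0.1 mM Na3VO4, 0.01% Tween-20; ATP 10 uM. Substrate biotin-GST-cJun(1-79), enzyme from activated HepG2 lysates. Detection by Ser73 phospho-antibody AlphaScreen.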

[8] = target: 3',5'-cyclic-AMP phosphodiesterase 4B (Homo sapiens) (UniProt Q07343); assay: qHTS Assay for Inhibitors of PDE-IV (AID 607; active = well fitted activation curve with a large enough effect in the main read-out, with a control signal flat, not every such curve was filed as active; also: % of control where 0% means no effect); settings: HEK293 ACTOne CNG channel cells, membrane potential fluorescence; series mostly up to 22.9 µM
Summary of the method: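 HEK293 ACTOne cells with CNG channel (1000/well), endogenous PDE4; membrane potential dye, compounds up to 22.9 uM final. Fluorescence Ex 535/Em 590; RO 20-1724 (100 uM final) as reference.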

[9] = qHTS Assay for Lipid Storage Modulators (AID 1519; calls by dose curve); settings: Drosophila S3 cells, BODIPY lipid droplet/cell ratio, laser cytometry, cells loaded with oleic acid; for activity change, negative = inhibition: at 57.5 µM (top of the series)
Summary of the method: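 Cells seeded at 5,000 per well were treated with compounds over a concentration series and loaded with oleic acid (400 uM, as added). Lipid droplet fluorescence (488 nm excitation, 500-530 nm channel) was read by laser-scanning cytometry and normalized to 20 uM Triacsin C.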

[10] = target: Dual specificity protein kinase CLK4 (Homo sapiens) (UniProt Q9HAZ1); assay: qHTS Assay for Inhibitors of CDC-like Kinase 4 (Kinase-Glo Assay) (AID 1770); settings: recombinant Clk4, Kinase-Glo ATP depletion luminescence; series mostly up to 66.7 µM; also: nearly all actives have a fitted effect of over 65% in size; also: potency is read from the fitted curve at half-maximal effect
Summary of the method: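 Recombinant human Clk4 (25 nM) phosphorylated RS repeat peptide (100 uM) with 1 uM ATP in Tris pH 7.5/MgCl2/EGTA/DTT/Triton buffer for 4.5 h at room temperature. Residual ATP was quantified by Kinase-Glo luciferase luminescence.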

[11] = target: Dual specificity protein kinase CLK4 (Homo sapiens) (UniProt Q9HAZ1); assay: qHTS Assay for Inhibitors of CDC-like Kinase 4 (ADP-Glo Assay) (AID 1771); settings: recombinant CLK4, ADP-Glo luminescence; series mostly up to 80 µM; also: nearly all actives have a fitted effect of over 70% in size; also: potency is read from the fitted curve at half-maximal effect
Summary of the method: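 25 nM Clk4, 100 uM RS peptide, 1 uM ATP (final); 2 mM MgCl2, 0.5 mM EGTA, 2.5 mM DTT, 0.01% Triton X-100; 1 hr RT. ADP-Glo readout: ATP depletion 45 min, conversion/luciferase 30 min, luminescence.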

[12] = target: Dual specificity protein kinase CLK4 (Homo sapiens) (UniProt Q9HAZ1); assay: qHTS Assay for Inhibitors of CDC-like Kinase 4 (ADP-FP Assay) (AID 1795); settings: Transcreener ADP fluorescence polarization; series mostly up to 50 µM; also: nearly all actives have a fitted effect of over 60% in size; also: potency is read from the fitted curve at half-maximal effect
Summary of the method: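 Recombinant human Clk4 (6.25 nM) phosphorylated RS repeat peptide (100 uM) with 1 uM ATP in Tris pH 7.5/MgCl2/EGTA/DTT/Triton buffer for one hour. ADP was quantified by Transcreener competitive fluorescence polarization against an ADP calibration curve.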

[13] = target: Ubiquitin carboxyl-terminal hydrolase 1 (Homo sapiens) (UniProt O94782); assay: Inhibitors of USP1/UAF1: Pilot qHTS (AID 504865); settings: purified USP1/UAF1, Ub-rhodamine cleavage fluorescence; series mostly up to 54.9 µM;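 also: rhodamine fluorescence freed from ubiquitin-rhodamine substrate followed over time; top concentration of the series differs between compounds; % is scaled to controls: 0 for no effect and ±100 for the full control effect; nearly all actives have a fitted effect of over 35% in size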
Summary of the method: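 USP1/UAF1 complex (1nM) preincubated with compound 15 min at room temperature, then Ub-Rho substrate (150nM final) added. Fluorescence read kinetically at 480/540 nm, 6 reads every 60 seconds. Buffer: 50mM HEPES pH 7.8, 0.5mM EDTA, 0.1 mg/ml BSA, 1mM TCEP, 0.01% Tween-20.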

[14] = Primary qHTS for small molecule stabilizers of the endoplasmic reticulum resident proteome: Secreted ER Calcium Modulated Protein (SERCaMP) assay (AID 1508630); settings: SH-SY5Y GLuc-SERCaMP (Gaussia luciferase released on ER calcium loss) secretion, thapsigargin, luminescence; series mostly up to 38.4 µM; also: % is scaled to controls: 0 for no effect and ±100 for the full control effect
Summary of the method: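 The SH-SY5Y reporter protocol was run at 3 concentrations up to 38.3 uM (primary) or 11 concentrations (follow-up): 16 h compound, 100 nM thapsigargin for 4 h, then extracellular luciferase luminescence.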

[15] = target: Cytochrome P450 1A2 (Homo sapiens) (UniProt P05177); assay: p450-cyp1a2 (AID 410; calls by dose curve; also: potency is read from the fitted curve at half-maximal effect); settings: recombinant CYP1A2, luciferin-ME demethylation, luminescence; series mostly up to 57 µM
Summary of the method: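 20nM CYP1A2, 100uM Luciferin-ME (=Km), 100mM KPO4; cpd 10 min RT; +NADPH regen, 60 min RT; stop/detect 20 min; luminescence. Normalized to furafylline 57 uM = full inhibition.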

[16] = target: Cytochrome P450 3A4 (Homo sapiens) (UniProt P08684); assay: qHTS Assay for Activators of Cytochrome P450 3A4 (AID 885); settings: recombinant CYP3A4, Luciferin-PPXE luminescence, 60 min; series mostly up to 57.1 µM; also: nearly all actives have a fitted effect of over 65% in size
Summary of the method: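 Human CYP3A4 dealkylates Luciferin-PPXE to luciferin, which luciferase detection converts to light. Substrate was at its KM (25uM), buffer 200mM KPO4, reaction 60 min at RT.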

[17] = measured here: cell count channel max response
[18] = measured here: lipid channel max response

Glucocorticoid receptor (Homo sapiens), sequence (P04150 whole entry, looked up, the tested form may be a part): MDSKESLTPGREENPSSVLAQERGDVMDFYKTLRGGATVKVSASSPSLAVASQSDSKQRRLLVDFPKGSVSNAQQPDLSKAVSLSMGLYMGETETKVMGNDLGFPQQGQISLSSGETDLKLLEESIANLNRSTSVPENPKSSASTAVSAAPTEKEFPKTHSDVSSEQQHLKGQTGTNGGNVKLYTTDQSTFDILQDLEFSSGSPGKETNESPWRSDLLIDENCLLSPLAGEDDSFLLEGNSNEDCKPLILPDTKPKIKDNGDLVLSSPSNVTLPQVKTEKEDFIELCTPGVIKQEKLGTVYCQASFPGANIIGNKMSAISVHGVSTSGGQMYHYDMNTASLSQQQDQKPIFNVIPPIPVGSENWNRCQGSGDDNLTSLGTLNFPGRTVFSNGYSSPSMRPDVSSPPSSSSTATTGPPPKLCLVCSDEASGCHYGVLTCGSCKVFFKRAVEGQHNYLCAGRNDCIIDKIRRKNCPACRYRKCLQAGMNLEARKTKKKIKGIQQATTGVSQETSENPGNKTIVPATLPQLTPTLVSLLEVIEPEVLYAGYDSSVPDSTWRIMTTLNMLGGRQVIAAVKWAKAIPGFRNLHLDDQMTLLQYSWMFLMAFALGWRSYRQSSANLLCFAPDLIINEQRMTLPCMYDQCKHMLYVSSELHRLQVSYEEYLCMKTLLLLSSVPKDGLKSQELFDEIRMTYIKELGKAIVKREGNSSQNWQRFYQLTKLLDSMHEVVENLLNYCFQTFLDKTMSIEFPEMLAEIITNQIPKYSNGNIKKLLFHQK
Dual specificity protein kinase CLK4 (Homo sapiens), sequence (Q9HAZ1 whole entry, looked up): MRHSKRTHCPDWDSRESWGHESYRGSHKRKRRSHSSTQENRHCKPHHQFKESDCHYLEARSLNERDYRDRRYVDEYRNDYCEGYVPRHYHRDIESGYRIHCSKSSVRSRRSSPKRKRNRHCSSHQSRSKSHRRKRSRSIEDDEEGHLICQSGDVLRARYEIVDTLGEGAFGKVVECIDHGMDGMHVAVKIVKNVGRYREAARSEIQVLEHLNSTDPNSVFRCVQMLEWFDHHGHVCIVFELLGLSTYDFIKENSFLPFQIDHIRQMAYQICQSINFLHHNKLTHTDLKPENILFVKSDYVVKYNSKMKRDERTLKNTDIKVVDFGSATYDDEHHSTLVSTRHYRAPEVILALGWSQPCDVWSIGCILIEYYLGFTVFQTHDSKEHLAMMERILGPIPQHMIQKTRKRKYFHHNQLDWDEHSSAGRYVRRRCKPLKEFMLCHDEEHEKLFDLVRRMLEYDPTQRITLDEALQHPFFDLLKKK
Ubiquitin carboxyl-terminal hydrolase 1 (Homo sapiens), sequence (O94782 whole entry, looked up): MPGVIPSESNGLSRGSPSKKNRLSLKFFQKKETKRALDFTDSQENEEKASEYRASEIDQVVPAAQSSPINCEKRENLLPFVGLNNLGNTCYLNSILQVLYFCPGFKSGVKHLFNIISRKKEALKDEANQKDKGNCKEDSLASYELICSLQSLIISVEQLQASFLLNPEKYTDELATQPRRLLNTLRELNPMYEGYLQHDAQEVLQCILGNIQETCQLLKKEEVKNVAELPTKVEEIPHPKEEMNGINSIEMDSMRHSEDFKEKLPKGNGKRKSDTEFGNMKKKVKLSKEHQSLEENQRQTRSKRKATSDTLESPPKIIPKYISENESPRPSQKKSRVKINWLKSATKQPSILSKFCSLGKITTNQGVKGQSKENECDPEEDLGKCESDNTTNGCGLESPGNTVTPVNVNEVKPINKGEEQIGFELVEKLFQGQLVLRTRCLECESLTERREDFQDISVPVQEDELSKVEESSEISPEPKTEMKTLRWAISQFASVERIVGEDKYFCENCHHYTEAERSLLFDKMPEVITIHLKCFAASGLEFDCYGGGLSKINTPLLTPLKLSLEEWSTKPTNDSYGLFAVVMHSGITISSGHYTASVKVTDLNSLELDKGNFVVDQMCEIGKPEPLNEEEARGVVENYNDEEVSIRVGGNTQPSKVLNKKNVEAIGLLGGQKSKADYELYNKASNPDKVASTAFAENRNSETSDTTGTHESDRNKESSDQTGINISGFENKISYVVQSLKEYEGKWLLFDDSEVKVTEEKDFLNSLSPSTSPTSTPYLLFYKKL
Lysosomal acid glucosylceramidase (Homo sapiens), sequence (P04062 whole entry, looked up): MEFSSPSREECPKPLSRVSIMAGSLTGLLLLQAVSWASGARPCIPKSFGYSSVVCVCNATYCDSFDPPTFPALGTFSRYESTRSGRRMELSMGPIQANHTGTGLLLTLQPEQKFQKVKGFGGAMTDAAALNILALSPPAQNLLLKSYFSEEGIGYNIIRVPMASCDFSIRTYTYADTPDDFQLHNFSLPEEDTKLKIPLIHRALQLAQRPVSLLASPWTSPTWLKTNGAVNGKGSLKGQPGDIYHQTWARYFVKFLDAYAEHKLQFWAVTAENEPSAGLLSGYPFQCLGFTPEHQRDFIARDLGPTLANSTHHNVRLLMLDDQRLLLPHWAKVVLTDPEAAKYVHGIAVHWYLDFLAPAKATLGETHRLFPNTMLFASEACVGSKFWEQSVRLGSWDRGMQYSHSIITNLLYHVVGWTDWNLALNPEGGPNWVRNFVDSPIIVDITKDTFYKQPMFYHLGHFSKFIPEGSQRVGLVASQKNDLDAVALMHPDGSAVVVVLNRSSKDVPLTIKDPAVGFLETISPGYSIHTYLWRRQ
3',5'-cyclic-AMP phosphodiesterase 4B (Homo sapiens), sequence (Q07343 whole entry, looked up): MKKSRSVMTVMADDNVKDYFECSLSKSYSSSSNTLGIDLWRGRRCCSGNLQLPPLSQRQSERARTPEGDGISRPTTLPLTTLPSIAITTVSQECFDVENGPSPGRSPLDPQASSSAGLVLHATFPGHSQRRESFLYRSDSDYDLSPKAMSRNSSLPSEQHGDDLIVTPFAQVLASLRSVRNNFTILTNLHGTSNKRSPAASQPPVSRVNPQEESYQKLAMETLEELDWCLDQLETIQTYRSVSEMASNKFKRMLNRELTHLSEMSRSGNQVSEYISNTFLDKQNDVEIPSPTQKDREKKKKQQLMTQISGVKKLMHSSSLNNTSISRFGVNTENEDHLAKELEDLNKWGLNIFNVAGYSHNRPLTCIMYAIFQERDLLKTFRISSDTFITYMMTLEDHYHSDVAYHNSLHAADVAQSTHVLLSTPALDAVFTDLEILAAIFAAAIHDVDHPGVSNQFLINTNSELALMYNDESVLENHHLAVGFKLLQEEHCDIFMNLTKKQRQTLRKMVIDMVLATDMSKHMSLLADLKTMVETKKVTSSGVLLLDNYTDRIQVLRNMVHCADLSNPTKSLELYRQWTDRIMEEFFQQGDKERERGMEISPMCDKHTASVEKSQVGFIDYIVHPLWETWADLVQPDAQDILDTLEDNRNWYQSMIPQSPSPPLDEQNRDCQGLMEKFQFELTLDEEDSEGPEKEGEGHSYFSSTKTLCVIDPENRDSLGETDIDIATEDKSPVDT
Cytochrome P450 3A4 (Homo sapiens), sequence (P08684 whole entry, looked up): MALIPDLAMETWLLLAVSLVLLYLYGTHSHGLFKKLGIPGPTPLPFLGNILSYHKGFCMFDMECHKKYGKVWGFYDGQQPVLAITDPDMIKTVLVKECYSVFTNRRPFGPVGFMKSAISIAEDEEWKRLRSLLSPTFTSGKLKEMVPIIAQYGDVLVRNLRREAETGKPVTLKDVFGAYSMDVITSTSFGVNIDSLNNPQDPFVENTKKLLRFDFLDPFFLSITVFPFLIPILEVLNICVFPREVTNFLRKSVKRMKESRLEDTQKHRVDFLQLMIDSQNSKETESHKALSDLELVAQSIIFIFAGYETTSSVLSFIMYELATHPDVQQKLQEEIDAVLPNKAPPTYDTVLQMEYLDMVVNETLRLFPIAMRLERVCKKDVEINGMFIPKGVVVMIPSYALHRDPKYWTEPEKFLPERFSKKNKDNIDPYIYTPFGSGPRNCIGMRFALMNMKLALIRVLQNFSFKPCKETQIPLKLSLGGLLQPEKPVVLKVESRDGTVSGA
Cytochrome P450 1A2 (Homo sapiens), sequence (P05177 whole entry, looked up): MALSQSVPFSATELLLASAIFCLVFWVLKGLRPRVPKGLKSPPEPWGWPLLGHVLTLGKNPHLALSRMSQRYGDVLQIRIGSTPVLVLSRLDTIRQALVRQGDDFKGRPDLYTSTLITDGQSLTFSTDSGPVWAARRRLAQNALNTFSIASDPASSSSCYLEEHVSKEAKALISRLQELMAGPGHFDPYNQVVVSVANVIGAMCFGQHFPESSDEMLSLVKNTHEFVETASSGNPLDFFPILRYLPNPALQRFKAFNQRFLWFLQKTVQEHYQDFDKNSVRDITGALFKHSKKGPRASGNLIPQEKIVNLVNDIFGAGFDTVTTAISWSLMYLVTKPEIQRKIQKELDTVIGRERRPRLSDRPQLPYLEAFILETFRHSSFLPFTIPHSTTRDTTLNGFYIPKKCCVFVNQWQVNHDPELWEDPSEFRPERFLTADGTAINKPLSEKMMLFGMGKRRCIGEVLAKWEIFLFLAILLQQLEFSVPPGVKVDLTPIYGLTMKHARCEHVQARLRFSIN

Compound	Potency [1]	activity change, negative = inhibition [2]	activity change, negative = inhibition [3]	activity, negative = inhibition [4]	Potency [5]	Potency [6]	outcome [7]	Potency [8]	activity change, negative = inhibition [9]	max response [9, 17] [%]	max response [9, 18] [%]	Potency [10]	Potency [11]	Potency [12]	Potency [13]	Potency [14]	Potency [15]	Potency [16]
COCCn1c(=O)c(-c2ccc(Cl)cc2)nc2cnc(Oc3cccc(Cl)c3)nc21	> 11.4 µM (inactive)	13.2% (inactive)	-0.0987% (inactive)	-8.1% (inactive)	> 9.22 µM (inactive)	> 46 µM (inactive)	inactive	inactive	4.42% (inactive)	19.3	25.5	inactive	inactive	inactive	inactive	inactive		
Cn1cc(-c2nc3cnc(Oc4ccccc4)nc3n(C)c2=O)c2ccccc21	> 11.4 µM (inactive)		-2.6% (inactive)	24.9% (inactive)	> 9.22 µM (inactive)	> 46 µM (inactive)	inactive		-0.452% (inactive)	14.6	18.4	inactive	inactive	inactive	inactive	inactive	12.6 µM (active)	
COCCn1c(=O)c(C)nc2cnc(Oc3ccccc3)nc21	> 11.4 µM (inactive)	-9.67% (inactive)	-4.22% (inactive)	-12.4% (inactive)	> 9.22 µM (inactive)		inactive	inactive	4.7% (inactive)	23.5	27.5	inactive	inactive	inactive	inactive	inactive		inactive
c1nc(N2CCNCC2)c2cc(-c3ccoc3)ccc2n1	> 11.4 µM (inactive)	-10.9% (inactive)	9.12% (inactive)	-4.93% (inactive)	> 46 µM (inactive)	> 46 µM (inactive)	inactive	inactive	3.07% (inactive)	29.3	29.5	1.58 µM (active)	3.16 µM (active)	0.708 µM (active)	inactive	inactive		
CN(C)c1ncc2nc(-c3ccccc3)c(=O)n(C[C@H]3CCCO3)c2n1	> 11.4 µM (inactive)	11.9% (inactive)	24.6% (inactive)	20.6% (inactive)	> 9.22 µM (inactive)	> 46 µM (inactive)			0.857% (inactive)	3.82	2.54	inactive	inactive	inactive	inactive	inactive		inactive
O=c1c(-c2cc(F)cc(F)c2)nc2cnc(N3CCOCC3)nc2n1C[C@H]1CCCO1	> 11.4 µM (inactive)		-16% (inactive)	0.32% (inactive)	> 9.22 µM (inactive)	> 46 µM (inactive)	inactive	inactive	5.53% (inactive)	8.91	13.4	inactive	inactive	inactive	inactive	inactive	2.51 µM (active)	
